# ELG1 repair inh: ELG1-dependent DNA repair inhibition; 2.3% of 330,000 active; HEK293T ELG1-luciferase reporter, luminescence, 16 h; DNA damage induced by 5-fluorouridine; Potency, µM (highest dose often 46.1 µM), inactives show at the top dose activity change, negative = inhibition, usual class: inhibitors; further: potency means the concentration at half of the fitted maximal effect; nearly all actives have a fitted effect of over 55% in size
#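 Luminescence from the luciferase reporter, measured 30 min after ONE-Glo reagent at room temperature, was the read-out. Beforehand, 2,000 cells per well were exposed for 16 hr at 37 °C to 5-fluorouridine together with compound or vehicle.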
# B2AR arrestin: recruits beta-arrestin to the human beta2-adrenergic receptor. P07550. beta-arrestin recruitment to beta2AR, cell-based reporter. Potency, µM (top dose mostly 46.1 µM), inactives show at the highest dose activation, usual class: activators. 0.02% of 330,000 active. AID 492947;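 further: potency means the concentration at half of the fitted maximal effect; 0% = DMSO controls and full agonism = EC100 isoproterenol or metaproterenol; nearly all actives have a fitted effect of over 65% in size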
# TSHR antag: antagonists of human thyroid stimulating hormone receptor | AID 504810 | TSHR-expressing cells, TSH-stimulated cAMP HTRF, 2 h; hits give low values | activity change, negative = inhibition, % at 11.5 µM | 0.2% of 330,000 active;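 active means activity change below a set negative limit, meaning inhibition stronger than a set level, cut at about -70% in these data; inconclusive means activity change between two set negative limits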
#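 Cell-based HTRF cAMP assay; TSHR cells + compound, TSH EC80 (4nM final), 2 h, 37 deg C. Lysis with anti-cAMP cryptate and cAMP-d2, 30 min RT, read 665/620 nm.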
# VP16 counter: counter-screen for ROR gamma inhibitors: Gal4-VP16 reporter; Drosophila S2 Gal4-VP16 UAS-luciferase, luminescence, 20 h; AID 2546; Potency, µM (titrated, usually from 53.6 µM), inactives show top-dose activity, negative = inhibition, actives largely listed as inhibitors; 3.5% of 310,000 active;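 further: Gal4-VP16 expression switched on by copper sulfate through the metallothionein promoter; potency means the concentration at half of the fitted maximal effect; nearly all actives have a fitted effect of over 50% in size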
# RORg inh: inhibitors of mouse ROR gamma transcriptional activity. P51450. Drosophila S2 Gal4-RORgamma UAS-luciferase reporter, 20 h. Potency, µM (top dose mostly 53.6 µM), for inactives: at the highest dose activity change, negative = inhibition, hits mostly inhibitors. 5.4% of 310,000 active. AID 2551; further: potency means the concentration at half of the fitted maximal effect; nearly all actives have a fitted effect of over 60% in size
# Target sequence (P51450 whole entry, looked up, the tested form may be a part): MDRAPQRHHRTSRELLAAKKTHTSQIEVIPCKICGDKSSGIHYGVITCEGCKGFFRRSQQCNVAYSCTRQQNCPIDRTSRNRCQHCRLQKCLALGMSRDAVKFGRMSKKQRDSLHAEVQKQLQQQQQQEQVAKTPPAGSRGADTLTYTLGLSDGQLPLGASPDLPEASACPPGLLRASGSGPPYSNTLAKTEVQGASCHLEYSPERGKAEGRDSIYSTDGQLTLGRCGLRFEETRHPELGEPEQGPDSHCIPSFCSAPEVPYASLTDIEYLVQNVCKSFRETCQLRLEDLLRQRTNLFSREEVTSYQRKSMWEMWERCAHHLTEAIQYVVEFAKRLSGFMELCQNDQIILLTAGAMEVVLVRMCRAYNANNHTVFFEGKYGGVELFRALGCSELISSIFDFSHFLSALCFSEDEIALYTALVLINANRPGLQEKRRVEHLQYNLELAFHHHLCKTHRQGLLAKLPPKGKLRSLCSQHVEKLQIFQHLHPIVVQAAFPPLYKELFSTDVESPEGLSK
#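 In this cell-based reporter format, copper sulfate (700 uM final) drives Gal4–ROR gamma fusion expression from a metallothionein promoter in Drosophila Schneider cells; compounds preincubated 1 hr, reporter read after 20 hr at ambient temperature.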
# * hit, by the source's call; ? = inconclusive; nt = not tested or not shown; [ ] = dose if it differs, or a comment. The list is not random: actives were taken first. Their share in the collection is about 7.5%. Unless noted, the call rests on the fitted dose curve; in most records, active means well fitted curve in the direction sought with a large enough effect; inconclusive means small, poorly fitted or top-dose-only effect, or another doubt; inactive means no such curve, though single readings can be large; an effect the other way counts as inactive or inconclusive. Unless noted, on the % scale 0 is the no-effect control and ±100 the full control effect.
SMILES,ELG1 repair inh,B2AR arrestin,TSHR antag,VP16 counter,RORg inh
Cc1nc(C)c(C(=O)NCCC(c2ccccc2)c2ccccc2)o1,5.8µM*,0%,-11,-3%,?
S=c1[nH]nc(-c2ccc(Cl)cc2)n1/N=C/C=C/c1ccco1,-3%,-1%,-5,-8%,?
COC(=O)c1ccc(-n2c(C)cc(C(=O)CCl)c2C)cc1,?,0%,-10,-93%,11µM*
CCOC(=O)c1c(C)[nH]c(C(=O)OCC(=O)N2CCN(S(=O)(=O)c3ccc(C)cc3C)CC2)c1C,13µM*,0%,-10,nt,nt
S=c1[nH]nc(COc2ccccc2)n1/N=C/c1ccc(Cl)cc1,-10%,0%,-9,-16%,?
NS(=O)(=O)c1ccc(NC2=CC(=O)C(=O)c3ccccc32)cc1,10µM*,-1%,-12,?,10µM*
CCOc1cc(/C=N/N=C(\N)c2nonc2N)cc(Br)c1OCc1cccc2ccccc12,4%,0%,-7,?,13µM*
CCCCN(c1nc2ccccc2nc1Cl)S(=O)(=O)c1ccc(C)cc1,?,-1%,7,2.5µM*,-35%
OC[C@H]1OC(O)(CN2CCOCC2)[C@H](O)[C@@H]1O (stereo partly specified),nt,nt,nt,-6%,4%
C=C1NC(=O)c2cc(CN(C)c3ccc(C(=O)N[C@@H](CCC(=O)O)C(=O)O)s3)ccc2N1,nt,nt,nt,-9%,6%[10 µM]
O=c1ccc2cc(S(=O)(=O)N3CCN(c4ccc(Cl)cc4)CC3)ccc2o1,-2%,-1%,-8,5%,4%
COc1cc(OC)cc(C(=O)NCCNc2nc3cc(C)cc(C)c3cc2C#N)c1,16µM*,0%,-7,2%,43%[1.91 µM]
O=C(NC(=S)N1CCN(c2c(Cl)cccc2[N+](=O)[O-])CC1)c1cccs1,?,0%,-5,0.16µM*,0.28µM*
O=C(N/N=C/c1ccc(N2CCCCC2)o1)c1ccccc1,-17%,-1%,11,5µM*,5µM*
CC(=N\Nc1ccc(Cl)cc1)/C(=N/O)C(=O)Nc1ccccc1,?,-2%,5,-5%,?
CCN(CC)CCC(c1ccc(N(C)C)cc1)c1c(OC)cc(OC)c2c1OC(=O)CC2c1ccc(OC)cc1 (stereo unspecified),nt,nt,nt,1%,12%
COc1ccc(C(=O)N2CCN(S(=O)(=O)c3ccc(C)cc3C)CC2)cc1OC,?,0%,0,3%,19%
CN(C)S(=O)(=O)c1cccc(NC(=S)N/N=C/c2cc(Br)ccc2O)c1,2.9µM*,4%,0,-8%,1%
Cc1ccc(NC(=S)N(CCN(C)C)C(C)c2ccco2)cc1Cl (stereo unspecified),-1%,0%,1,?,13µM*
NS(=O)(=O)c1ccc(CCNCc2cccnc2)cc1,11%,-1%,-5,5%,-31%
Cc1cc2c(cc1S(=O)(=O)Nc1ccc(C(C)C)cc1)OCCN2C,nt,0%,25,nt,nt
CC(C1CC1)N(Cc1ccccc1)C(=S)Nc1ccccc1Cl (stereo unspecified),?,0%,-9,?,10µM*
Cn1c(=O)c2[nH]c(COc3ccc(C(C)(C)C)cc3)nc2n(C)c1=O,5.8µM*,0%,-15,?,-3%
COc1ccc(C(=O)N2N=C(c3ccc(NS(C)(=O)=O)cc3)CC2c2cccs2)cc1 (stereo unspecified),18µM*,-1%,1,1%,-5%
O=C(CCN1CCN(CCO)CC1)Nc1ccc(C2CCCC2)cc1,-9%,0%,-10,-11%[10 µM],-5%
CCCN(Cc1cc2ccc(C)cc2[nH]c1=O)C(=O)c1cccnc1,6%,0%,3,-8%,-31%
CCC(C)c1ccccc1NC(=O)c1cc2cccc([N+](=O)[O-])c2[nH]1 (stereo unspecified),21µM*,0%,3,20%,14%

# Screening data as filed in PubChem BioAssay.
